Calls of active or inactive are those of the source. The calls were made as follows: active = hit-call score of the fitted dose curve at least 0.9, where 1 is the maximum; inactive = score below 0.9.

Common to all, as to conditions: mRNA level, 48 h; actives raise or lower the signal
Read-out in test [1]: Peroxisomal acyl-coenzyme A oxidase 1 (ACOX1) gene, ACOX1 (gene 51)
Description: LTEA_HepaRG_ACOX1: Life Technologies and Expression Analysis (LTEA) Assay for Peroxisomal acyl-coenzyme A oxidase 1 (ACOX1) gene using HepaRG (AID 2283467). The procedure, abridged: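 HepaRG, 48 h chemical exposure, 8-pt half-log series from 100 uM top, 0.5% DMSO vehicle, duplicates. Readout: ACOX1 mRNA by Fluidigm qRT-PCR, housekeeping-normalized; bidirectional fit vs DMSO baseline.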

Read-out in test [2]: Alkaline Phosphatase, Placental (ALPP) gene, ALPP (gene 250)
The test can be described thus: LTEA_HepaRG_ALPP: Life Technologies and Expression Analysis (LTEA) Assay for Alkaline Phosphatase, Placental (ALPP) gene using HepaRG (AID 2283468).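 As to AC50: differentiated human HepaRG liver cells in serum-free induction medium; ALPP transcript by TaqMan qRT-PCR normalized to ACTB GAPDH and POLR2A.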 Summed up:
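Expression of ALPP was quantified by qRT-PCR against three housekeeping genes in human HepaRG cultures treated for 48 h with an eight-point concentration series up to 100 uM. Activity in either direction was fitted relative to 0.5% DMSO.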

Read-out in test [3]: Bcl-2 (BAD) gene, BAD (gene 572)
Description: LTEA_HepaRG_BAD: Life Technologies and Expression Analysis (LTEA) Assay for Bcl-2 (BAD) gene using HepaRG (AID 2283469). The procedure, abridged: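 HepaRG, 48 h exposure, 8-pt half-log curve from 100 uM in 0.5% DMSO, duplicates. Readout: TaqMan qRT-PCR for BAD mRNA, housekeeping-normalised (ACTB/GAPDH/POLR2A); gain or loss fitted against DMSO baseline.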

Read-out in test [4]: Bcl-2 (BAX) gene, BAX (gene 581)
Description: LTEA_HepaRG_BAX: Life Technologies and Expression Analysis (LTEA) Assay for Bcl-2 (BAX) gene using HepaRG (AID 2283470). Summed up: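 Cells were thawed, plated for 48 h, moved to serum-free induction medium and dosed for 48 h (highest concentration 100 uM, half-log steps, 0.5% DMSO). Total RNA was then analysed for BAX expression by qRT-PCR.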

Read-out in test [5]: Alpha-fetoprotein (AFP) gene, AFP (gene 174)
Description: LTEA_HepaRG_AFP: Life Technologies and Expression Analysis (LTEA) Assay for Alpha-fetoprotein (AFP) gene using HepaRG (AID 2283472).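 As to AC50: AFP transcript by TaqMan qRT-PCR normalized to ACTB GAPDH and POLR2A.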 Summed up:
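Chemicals were tested on differentiated HepaRG cells for 48 hours at eight concentrations up to 100 uM, with 0.5% DMSO as vehicle. AFP expression was then quantified by qRT-PCR and analyzed for gain or loss relative to DMSO.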

Read-out in test [6]: BCL2L11 (gene 10018)
The test can be described thus: LTEA_HepaRG_BCL2L11: Life Technologies and Expression Analysis (LTEA) Assay for Bcl-2 (BCL2L11) gene using HepaRG (AID 2283473). The procedure, abridged:
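Cells were plated, cultured 48 h, switched to serum-free induction medium, then dosed in duplicate for 48 h at eight half-log concentrations up to 100 uM. Lysates underwent RNA isolation and TaqMan qRT-PCR; gain or loss versus DMSO was fitted.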

Read-out in test [7]: Apoptosis regulator Bcl-2 (Homo sapiens) (UniProt P10415)
The test can be described thus: LTEA_HepaRG_BCL2: Life Technologies and Expression Analysis (LTEA) Assay for Bcl-2 gene using HepaRG (AID 2283475). Summed up: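 Plated human HepaRG cells are exposed to test chemicals for 48 h across eight concentrations from 100 uM downward in half-log steps (0.5% DMSO). BCL2 expression is then measured by qRT-PCR with housekeeping normalisation and fitted bidirectionally against vehicle.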

Read-out in test [8]: adenosine kinase (ADK) gene, ADK (gene 132)
The test can be described thus: LTEA_HepaRG_ADK: Life Technologies and Expression Analysis (LTEA) Assay for adenosine kinase (ADK) gene using HepaRG (AID 2283471). Summed up:
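Read-out is ADK transcript level measured by qRT-PCR and normalised to three housekeeping genes. Cells are human HepaRG, dosed for 48 h at up to 100 uM in 0.5% DMSO. Gain or loss of signal is fitted against DMSO controls.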

Read-out in test [9]: Apolipoprotein A-V (APOA5) gene, APOA5 (gene 116519)
Description: LTEA_HepaRG_APOA5: Life Technologies and Expression Analysis (LTEA) Assay for Apolipoprotein A-V (APOA5) gene using HepaRG (AID 2283474). Summed up:
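Human liver HepaRG cells are treated 48 h with test chemicals (100 uM top, half-log dilutions, 0.5% DMSO). APOA5 mRNA induction or loss is measured by qRT-PCR relative to vehicle.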

Chain of Apoptosis regulator Bcl-2 (Homo sapiens) (P10415 whole entry, looked up): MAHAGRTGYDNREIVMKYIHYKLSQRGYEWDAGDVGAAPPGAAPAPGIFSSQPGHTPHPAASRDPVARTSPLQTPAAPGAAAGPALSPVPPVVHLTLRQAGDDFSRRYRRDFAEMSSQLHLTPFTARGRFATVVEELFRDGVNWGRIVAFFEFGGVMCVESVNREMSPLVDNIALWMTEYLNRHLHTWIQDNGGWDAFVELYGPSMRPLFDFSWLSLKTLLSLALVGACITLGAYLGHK

What is called AC50 is the concentration at which the activity in the assay is half-maximal. As for `Cc1oc2c(NC(=O)c3c(Cl)cccc3Cl)cccc2c1C(C)(C)O`, the AC50 in [1] was 30 µM (active); in test [2], 50 µM (active); in test [4], 85.9 µM (active); in test [5] it was 15.8 µM (active); in [7], 55.3 µM (active). The outcome in test [3] and in test [6] was inactive.
As to `c1ccc2ccccc2c1`, the result in test [1], in test [2], in [3], in test [4], in test [8] and in [5] was inactive. In addition, the compound was classed as inactive in test [6] and in test [7].
Consider `CN(C)c1ccc(C(=C2C=CC(=[N+](C)C)C=C2)c2ccc(N(C)C)cc2)cc1`, for which the AC50 in test [1] is 12.9 µM (active); in [2] it was 3.9 µM (active); in [5], 1.91 µM (active); in test [6] it was 23.5 µM (active); in test [7], 5 µM (active). Moreover, the result in test [4] was inactive.
Consider `c1ccc(C[n+]2cccc3ccccc32)cc1`, for which the AC50 was 22.8 µM (active) in test [1]; 13 µM (active) in test [2]; 69.4 µM (active) in [4]; 35 µM (active) in [5]; 32.4 µM (active) in test [6]; 31.4 µM (active) in [9]. Besides, in test [7], the AC50 is 35.1 µM (active). The call in test [3] was inactive.
Take `CCO[Si](CCCNC(N)=O)(OCC)OCC`: the compound was classed as inactive in test [1], in [2], in [3], in test [4], in test [5] and in [6]. Also, the outcome in test [9] and in [7] was inactive.
Turning to `C[C@]12CC[C@@H]3c4ccc(O)cc4CC[C@H]3[C@@H]1CCC2=O`, the compound was called inactive in [1], in test [2], in [3], in test [4], in [8] and in [6]. Besides, the result in test [7] was inactive. Besides, the AC50 in test [5] is 26.6 µM (active).
Consider `O=c1c(-c2ccc(O)cc2)coc2cc(O)cc(O)c12`, for which the call in [1], in [2], in [3], in test [4], in test [8] and in test [5] was inactive. Besides, the compound was classed as inactive in test [6] and in test [7].
Consider `c1ccc2n[nH]nc2c1`, for which the compound was classed as inactive in [1], in test [2], in [3], in [4], in [8] and in [5]. For the same compound, the compound was classed as inactive in test [6], in [9] and in test [7].
Consider `Cc1ncc(CO)c(CO)c1O`, for which the outcome in test [1], in test [2], in test [3], in [4], in test [5] and in test [6] was inactive. The compound was classed as inactive in [9] and in test [7].
As to `CC(C)(C)c1csc(-c2cc3cc(OCc4ccccc4CC(=O)O)ccc3o2)n1`, the AC50 in [1] was 72.1 µM (active); in test [2], 24.4 µM (active); in [8] it was 73.1 µM (active); in [5], 23.9 µM (active); in [6], 18.8 µM (active). Further, the compound was called inactive in test [3], in [4] and in test [7].
On to `O=CCCCC=O`, for which the call in test [1], in test [2], in test [3], in [4], in test [8] and in test [5] was inactive. Further, the compound was called inactive in test [6] and in test [7].
Take `CC(=O)N1CCN(c2ccc(OC[C@H]3CO[C@](Cn4ccnc4)(c4ccc(Cl)cc4Cl)O3)cc2)CC1`: the AC50 in [1] was 18.1 µM (active); in test [4], 11.8 µM (active); in test [8] it was 65 µM (active); in test [5], 19.1 µM (active); in test [7] it was 11.5 µM (active). Moreover, the result in test [3] and in [6] was inactive.
For `CCCCCCCC[Si](OCC)(OCC)OCC`, the compound was called inactive in test [1], in test [2], in test [3], in test [4], in test [5] and in test [6]. Further, the result in [9] and in test [7] was inactive.
`CC(C)(c1cc(Br)c(O)c(Br)c1)c1cc(Br)c(O)c(Br)c1`: the half-maximal activity concentration (AC50) in test [1] was 89.1 µM (active); in test [4], 22.6 µM (active); in [8] it was 92.5 µM (active). In addition, the compound was called inactive in test [2], in [3], in [5], in test [6], in [9] and in test [7].
For `NC(=O)c1nc(-c2cccc(-c3cc(F)ccc3OCC(F)(F)C(F)(F)F)c2)n[nH]1`, the AC50 in test [1] is 81.4 µM (active); in test [2], 3.42 µM (active); in [8], 92.8 µM (active); in test [6] it was 74.2 µM (active). The call in test [3], in test [4], in test [5] and in test [7] was inactive.
With `CN1C(=O)CC[C@H]1c1cccnc1`, the outcome in [1], in test [2], in test [3], in test [4], in [8] and in [5] was inactive. Moreover, the compound was called inactive in [6], in test [9] and in test [7].
With `CCCCCc1ccc(N)cc1`, the compound was called inactive in test [1], in [2], in test [3], in test [4], in test [8] and in [5]. The result in test [6], in [9] and in test [7] was inactive.
On to `Cc1cccc2ccccc12`, for which the compound was called inactive in test [1], in [2], in [3], in [4], in test [5] and in test [6]. For the same compound, the compound was called inactive in test [7].
`Cc1occc1C(=O)Nc1ccc(C(=O)N2CCC(F)(F)/C(=C\C(=O)N3CCC(N4CCCCC4)CC3)c3ccccc32)cc1`: the AC50 in test [1] is 31.2 µM (active); in test [2], 46.7 µM (active); in [5], 44.8 µM (active); in test [9], 39 µM (active). In addition, the compound was classed as inactive in test [3], in test [4], in test [6] and in [7].
For the compound `CCCCCCCCCCCC[N+](C)(C)C`, the AC50 was 77.8 µM (active) in [1]; 66.1 µM (active) in test [2]; 84.6 µM (active) in test [4]; 90.3 µM (active) in [6]; 84.4 µM (active) in test [7]. Moreover, the call in test [3] and in [5] was inactive.

The record behind these values is PubChem BioAssay (EPA / NIEHS).
